Experimental data taken from PubChem BioAssay (NCATS).
“And” between values parts separate entries of the source, which are not always exact repeats. Equal entries are not always repeated. A number with no mark means an inactive call. The source made the active and inactive calls. The rule behind the calls is not given here.

What was measured:
[1] = target: Nuclear receptor subfamily 1 group I member 2 (Rattus norvegicus) (UniProt Q9R1A7); test: qHTS assay for small molecule activators of the rat pregnane X receptor (rPXR) signaling pathway (AID 651751); details: rPXR reporter cells, luciferase (One-Glo), 24 h
[2] = qHTS assay for small molecule activators of the human pregnane X receptor (PXR) signaling pathway (AID 720659); details: DPX-2 HepG2 CYP3A4-luciferase, 24 h; series mostly up to 92.3 µM
Note: 0% is about no effect.

Sequence of Nuclear receptor subfamily 1 group I member 2 (Rattus norvegicus) (Q9R1A7 whole entry, looked up): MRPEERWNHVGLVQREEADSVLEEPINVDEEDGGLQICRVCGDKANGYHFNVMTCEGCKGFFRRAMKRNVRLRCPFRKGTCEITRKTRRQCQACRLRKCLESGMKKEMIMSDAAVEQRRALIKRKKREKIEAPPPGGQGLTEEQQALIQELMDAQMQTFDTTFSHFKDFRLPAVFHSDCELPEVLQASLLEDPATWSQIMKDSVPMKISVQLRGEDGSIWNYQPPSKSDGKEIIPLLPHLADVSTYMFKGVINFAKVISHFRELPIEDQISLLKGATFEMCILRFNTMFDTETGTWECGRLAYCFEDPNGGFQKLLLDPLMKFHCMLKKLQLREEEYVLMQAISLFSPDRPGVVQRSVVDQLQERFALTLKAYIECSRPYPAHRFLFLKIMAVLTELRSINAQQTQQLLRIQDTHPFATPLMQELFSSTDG

Row | Structure (SMILES) | max response [1] | outcome [2]
1 | O=C(O)c1ccc(S(=O)(=O)N(Cl)Cl)cc1 | 3.23% | inactive
2 | CCCCOC(=O)CC(CC(=O)OCCCC)(OC(C)=O)C(=O)OCCCC | 12% | 
3 | Oc1ccc(Cl)cc1Cc1cc(Cl)ccc1O | -15% and -0.451% | inactive
4 | COc1cc([C@H]2Oc3cc([C@H]4Oc5cc(O)cc(O)c5C(=O)[C@@H]4O)ccc3O[C@@H]2CO)ccc1O |  | inactive
5 | CC1(C)OC[C@@H]2O[C@@]3(C(=O)O)OC(C)(C)O[C@H]3[C@@H]2O1 | 0.338% | inactive
6 | CCCCCCCCCCCCCC(=O)OC(C)C | 2.24% | inactive
7 | CCCCCCCCCCCCCCCC(=O)O | -0.866% | inactive
8 | CCCCCCCCOc1ccc(C(=O)c2ccccc2)c(O)c1 | -1.61% | inactive
9 | CCOc1ccccc1C(N)=O | 2.38% | inactive
10 | CCCCC(CC)COC(=O)c1ccc(N(C)C)cc1 (stereo not drawn) | 5.66% and 6.49% | 
11 | CC1(COc2ccc(CC3SC(=O)NC3=O)cc2)CCCCC1 (stereo not drawn) | 13.5% | 
12 | COc1ccc(C(=O)c2ccccc2)c(O)c1 | 7.56% and 2.38% | 
13 | NC(=O)c1ccccc1O | -4.39% | inactive
14 | CN(C)C(=O)Nc1ccc(Cl)c(Cl)c1 | 5.92% | inactive
15 | Oc1c(Cl)cc(Cl)c(Cl)c1Cc1c(O)c(Cl)cc(Cl)c1Cl |  | inactive
16 | CCCCCCCC/C=C\CCCCCCCCN | 3.35% | inactive
17 | C/C=C/c1ccc(O)c(OC)c1 | 1.38% and 1.79% | inactive
18 | CCCCCCCCCCCCCCCCO | 0.781% | inactive
19 | CCOc1ccc(NC(C)=O)cc1 | 2.72% and -0.111% | inactive
20 | OC[C@H]1O[C@@H]2O[C@H]3[C@H](O)[C@@H](O)[C@@H](O[C@H]4[C@H](O)[C@@H](O)[C@@H](O[C@H]5[C@H](O)[C@@H](O)[C@@H](O[C@H]6[C@H](O)[C@@H](O)[C@@H](O[C@H]7[C@H](O)[C@@H](O)[C@@H](O[C@H]8[C@H](O)[C@@H](O)[C@@H](O[C@H]1[C@H](O)[C@H]2O)O[C@@H]8CO)O[C@@H]7CO)O[C@@H]6CO)O[C@@H]5CO)O[C@@H]4CO)O[C@@H]3CO | -1.43% | inactive
21 | CC(C)(C)CC(C)(C)c1ccc(O)c(-n2nc3ccccc3n2)c1 | 0.874% | 
22 | NCCNc1cccc2ccccc12 | -3.2% and 4.24% | 
23 | CCCN(CCC)S(=O)(=O)c1ccc(C(=O)O)cc1 | 7.36% and 2.17% | inactive
